According to PubChem BioAssay (NCATS):
Several values for one entry are separate records, joined by “and”; a condition that tells them apart may be missing. Identical values can stand only once. Results filed as inconclusive are left out. Activity calls are given as the source filed them. Calls come from the whole dose curve; as a rule, active = well fitted curve in the direction sought with a large enough effect; inconclusive = small, poorly fitted or top-dose-only effect, or another doubt; inactive = no such curve, though single readings can be large; an effect the other way counts as inactive or inconclusive.

Tests used:
MKL-2 = experiment: qHTS assay to identify novel small-molecules to repurpose for Merkel cell carcinoma treatment (AID 1296009); settings: MCC and control cell lines, CellTiter-Glo viability, 72 h; series mostly up to 46 µM; note: nearly all actives have a fitted effect of over 60% in size
Summary of the method: (§1)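 Cell viability, measured as CellTiter-Glo luminescence, was normalized between DMSO and no-cell wells. The cells had been exposed to 8- or 11-point compound dilutions for 72 hr at 37 degree celsius.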

UISO = experiment: as above; settings: MCC and control cell lines, CellTiter-Glo viability, 72 h; series mostly up to 46 µM
Summary of the method: as §1

WaGa = experiment: as above; settings: MCC and control cell lines, CellTiter-Glo viability, 72 h; series mostly up to 46 µM
Summary of the method: as §1

C33A = experiment: Primary qHTS to identify gynecologic anti-cancer compounds using libraries of approved drugs and bioactive compounds (AID 1345084); settings: Gynecologic cancer cell panel viability, ATPlite luminescence, 48 h; series mostly up to 57.5 µM; note: nearly all actives have a fitted effect of over 55% in size
Summary of the method: (§2)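 Cells, 1,000 per well, were allowed to settle for 16 h at 37 C before compound addition. Five concentrations were tested for 48 h, and viability was read by ATPlite luminescence after 15 min at room temperature.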

CAOV3 = experiment: as above; settings: Gynecologic cancer cell panel viability, ATPlite luminescence, 48 h; series mostly up to 57.5 µM
Summary of the method: as §2

CASKI = experiment: as above; settings: Gynecologic cancer cell panel viability, ATPlite luminescence, 48 h; series mostly up to 57.5 µM
Summary of the method: as §2

Es-2 = experiment: as above; settings: Gynecologic cancer cell panel viability, ATPlite luminescence, 48 h; series mostly up to 57.5 µM
Summary of the method: as §2

HeLa = experiment: as above; settings: Gynecologic cancer cell panel viability, ATPlite luminescence, 48 h; series mostly up to 57.5 µM
Summary of the method: as §2

Hek293T = experiment: as above; settings: Gynecologic cancer cell panel viability, ATPlite luminescence, 48 h, control line for the selectivity index; series mostly up to 57.5 µM
Summary of the method: as §2

JEG-3 = experiment: as above; settings: Gynecologic cancer cell panel viability, ATPlite luminescence, 48 h; series mostly up to 57.5 µM
Summary of the method: as §2

OV90 = experiment: as above; settings: Gynecologic cancer cell panel viability, ATPlite luminescence, 48 h; series mostly up to 57.5 µM
Summary of the method: as §2

PA-1 = experiment: as above; settings: Gynecologic cancer cell panel viability, ATPlite luminescence, 48 h; series mostly up to 57.5 µM
Summary of the method: as §2

SKOV3 = experiment: as above; settings: Gynecologic cancer cell panel viability, ATPlite luminescence, 48 h; series mostly up to 57.5 µM
Summary of the method: as §2

Tov-21-G = experiment: as above; settings: Gynecologic cancer cell panel viability, ATPlite luminescence, 48 h; series mostly up to 57.5 µM
Summary of the method: as §2

Tov112D = experiment: as above; settings: Gynecologic cancer cell panel viability, ATPlite luminescence, 48 h; series mostly up to 57.5 µM
Summary of the method: as §2

[1] = Drug repurposing screens with cells derived from glioblastoma tumor samples (AID 1345199); settings: GBM patient neurospheres viability, ATP luminescence, 48 h; note: nearly all actives have a fitted effect of over 40% in size
Summary of the method: (§3)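 Primary testing used CD133+ neurospheres from four GBM patients, seven concentrations, 48 h exposure and ATP-based viability; confirmation added three slower-growing patient lines.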

astro = experiment: as above; settings: viability, ATP luminescence, 48 h; series mostly up to 45.9 µM
Summary of the method: as §3

[2] = at 45.9 µM (top of the series), tumour line B
[3] = at 45.9 µM (top of the series), tumour line D
[4] = at 46 µM (top of the series), tumour line A
[5] = at 46.1 µM (top of the series), tumour line C
[6] = at 20 µM (top of the series), tumour line C
[7] = at 21.2 µM (top of the series), tumour line B
[8] = at 21.2 µM (top of the series), tumour line D
[9] = at 21.3 µM (top of the series), tumour line A
% is set by controls: 0 for no effect and ±100 for the full control effect.

OCc1ccccc1O
inactive: Potency (MKL-2) | Potency (UISO) | Potency (WaGa) | Potency (C33A) | Potency (CAOV3) | Potency (CASKI) | Potency (Es-2) | Potency (HeLa) | Potency (Hek293T) | Potency (JEG-3) | Potency (OV90) | Potency (PA-1) | Potency (SKOV3) | Potency (Tov-21-G) | Potency (Tov112D) | activity, negative = cell killing [1, 2] -10.5% | activity, negative = cell killing [1, 3] -12.8% | activity, negative = cell killing [1, 4] -23.4% | activity, negative = cell killing [1, 5] -1.35% | Potency (astro)

C[C@H](CCC(=O)O)[C@H]1CC[C@H]2[C@@H]3C(=O)C[C@@H]4CC(=O)CC[C@]4(C)[C@H]3CC(=O)[C@]12C
inactive: Potency (MKL-2) | Potency (UISO) | Potency (WaGa) | Potency (C33A) | Potency (CAOV3) | Potency (CASKI) | Potency (Es-2) | Potency (HeLa) | Potency (Hek293T) | Potency (JEG-3) | Potency (OV90) | Potency (PA-1) | Potency (SKOV3) | Potency (Tov-21-G) | Potency (Tov112D) | activity, negative = cell killing [1, 2] -0.788% | activity, negative = cell killing [1, 3] -14.6% | activity, negative = cell killing [1, 4] -2.78% | activity, negative = cell killing [1, 5] 3.71%

Cc1c(F)c(N2CCNC(C)C2)cc2c1c(=O)c(C(=O)O)cn2C1CC1 (stereo unspecified)
inactive: Potency (MKL-2) | Potency (UISO) | Potency (WaGa) | Potency (C33A) | Potency (CAOV3) | Potency (CASKI) | Potency (Es-2) | Potency (HeLa) | Potency (Hek293T) | Potency (JEG-3) | Potency (OV90) | Potency (PA-1) | Potency (SKOV3) | Potency (Tov-21-G) | Potency (Tov112D) | activity, negative = cell killing [1, 2] -3.48% | activity, negative = cell killing [1, 3] 3.74% | activity, negative = cell killing [1, 4] -33% | activity, negative = cell killing [1, 5] -2.18% | Potency (astro)

CN(C)CCOc1ccccc1Cc1ccccc1
inactive: Potency (MKL-2) | Potency (UISO) | Potency (WaGa) | Potency (C33A) | Potency (CAOV3) | Potency (CASKI) | Potency (Es-2) | Potency (HeLa) | Potency (Hek293T) | Potency (JEG-3) | Potency (OV90) | Potency (PA-1) | Potency (SKOV3) | Potency (Tov-21-G) | Potency (Tov112D) | activity, negative = cell killing [1, 2] -0.223% | activity, negative = cell killing [1, 3] -22.7% | activity, negative = cell killing [1, 5] -17.3% | Potency (astro)

OC[C@@H](O)[C@@H](O[C@@H]1O[C@H](CO)[C@H](O)[C@H](O)[C@H]1O)[C@H](O)[C@@H](O)CO
inactive: Potency (MKL-2) | Potency (UISO) | Potency (WaGa) | Potency (C33A) | Potency (CAOV3) | Potency (CASKI) | Potency (Es-2) | Potency (HeLa) | Potency (Hek293T) | Potency (JEG-3) | Potency (OV90) | Potency (PA-1) | Potency (SKOV3) | Potency (Tov-21-G) | Potency (Tov112D) | activity, negative = cell killing [1, 2] -6.48% | activity, negative = cell killing [1, 3] -4.42% | activity, negative = cell killing [1, 4] -40.2% | activity, negative = cell killing [1, 5] -3.02%

C[C@H]1[C@H](NC(=O)/C(=N/OC(C)(C)C(=O)O)c2csc(N)n2)C(=O)N1S(=O)(=O)O (stereo in doubt)
inactive: Potency (MKL-2) | Potency (UISO) | Potency (WaGa) | Potency (C33A) | Potency (CAOV3) | Potency (CASKI) | Potency (Es-2) | Potency (HeLa) | Potency (Hek293T) | Potency (JEG-3) | Potency (OV90) | Potency (PA-1) | Potency (SKOV3) | Potency (Tov-21-G) | Potency (Tov112D) | activity, negative = cell killing [1, 6] -1.55% | activity, negative = cell killing [1, 7] -2.78% | activity, negative = cell killing [1, 8] 9.37% | activity, negative = cell killing [1, 9] -17.3% | Potency (astro)

CC(=O)OCC(=O)[C@@]1(OC(C)=O)[C@@H](C)C[C@H]2[C@@H]3C[C@H](F)C4=CC(=O)C=C[C@]4(C)[C@@]3(F)[C@@H](O)C[C@@]21C
inactive: Potency (MKL-2) | Potency (UISO) | Potency (WaGa) | Potency (C33A) | Potency (CAOV3) | Potency (CASKI) | Potency (Es-2) | Potency (HeLa) | Potency (Hek293T) | Potency (JEG-3) | Potency (OV90) | Potency (PA-1) | Potency (SKOV3) | Potency (Tov-21-G) | Potency (Tov112D) | activity, negative = cell killing [1, 2] -11.4% | activity, negative = cell killing [1, 3] 4.06% | activity, negative = cell killing [1, 5] -10.3% | Potency (astro)

CCCCC(=O)O[C@]1(C(=O)CO)CC[C@H]2[C@@H]3CCC4=CC(=O)CC[C@]4(C)[C@H]3[C@@H](O)C[C@@]21C
inactive: Potency (MKL-2) | Potency (UISO) | Potency (WaGa) | Potency (C33A) | Potency (CAOV3) | Potency (CASKI) | Potency (Es-2) | Potency (HeLa) | Potency (Hek293T) | Potency (JEG-3) | Potency (OV90) | Potency (PA-1) | Potency (SKOV3) | Potency (Tov-21-G) | Potency (Tov112D) | activity, negative = cell killing [1, 2] -13.9% | activity, negative = cell killing [1, 3] -13.5% | activity, negative = cell killing [1, 4] -14.6% | activity, negative = cell killing [1, 5] -22.7% | Potency (astro)

C[C@]12C=CC(=O)C=C1[C@@H](F)C[C@@H]1[C@@H]2[C@@H](O)C[C@@]2(C)[C@H]1CC[C@]2(O)C(=O)CO
inactive: Potency (MKL-2) | Potency (UISO) | Potency (WaGa) | Potency (C33A) | Potency (CAOV3) | Potency (CASKI) | Potency (Es-2) | Potency (HeLa) | Potency (Hek293T) | Potency (JEG-3) | Potency (OV90) | Potency (PA-1) | Potency (SKOV3) | Potency (Tov-21-G) | Potency (Tov112D) | activity, negative = cell killing [1, 2] -7.25% and -6.51% | activity, negative = cell killing [1, 3] -13.8% and -3.47% | activity, negative = cell killing [1, 4] -18% | activity, negative = cell killing [1, 5] -19.6% and -9.59% | Potency (astro)

CN(C)CC/C=C1/c2ccccc2COc2ccc(CC(=O)O)cc21
inactive: Potency (MKL-2) | Potency (UISO) | Potency (WaGa) | Potency (C33A) | Potency (CAOV3) | Potency (CASKI) | Potency (Es-2) | Potency (HeLa) | Potency (Hek293T) | Potency (JEG-3) | Potency (OV90) | Potency (PA-1) | Potency (SKOV3) | Potency (Tov-21-G) | Potency (Tov112D) | activity, negative = cell killing [1, 2] -11.5% | activity, negative = cell killing [1, 3] 1.66% | activity, negative = cell killing [1, 4] -15.4% | activity, negative = cell killing [1, 5] 4.5% | Potency (astro)

Cc1ccnc(NS(=O)(=O)c2ccc(N)cc2)n1
inactive: Potency (MKL-2) | Potency (UISO) | Potency (WaGa) | Potency (C33A) | Potency (CAOV3) | Potency (CASKI) | Potency (Es-2) | Potency (HeLa) | Potency (Hek293T) | Potency (JEG-3) | Potency (OV90) | Potency (PA-1) | Potency (SKOV3) | Potency (Tov-21-G) | Potency (Tov112D) | activity, negative = cell killing [1, 6] -10.2% | activity, negative = cell killing [1, 7] -5.77% | activity, negative = cell killing [1, 8] -5.49% | activity, negative = cell killing [1, 9] -16.8% | Potency (astro)
